The source of these data is PubChem BioAssay (NCI).

Each structure is given as a SMILES string. “And” between values parts separate entries of the source, which are not always exact repeats. Equal values may be shown once. About 83,000 compounds went through this panel and 20% of them were active in at least one assay; those are over-represented in the sample as a whole.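 Compound tested at a single concentration for 48 hours in 96-well plates; a percent growth value below 10 was scored as active.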 A number with no mark means an inactive call. The source made the active and inactive calls.

Among the test systems are T-47D breast; BT-549 breast; MDA-MB-435 melanoma; SW-620 colon; MCF7 breast; HCT-116 colon; HCC-2998 colon; KM12 colon; MDA-MB-468 breast.
Holding throughout (assay): NCI-60 one-dose screen, 48 h (100 = growth as untreated, 0 = no growth, -100 = all killed)
What all share (details): 10 µM unless noted

As for `N#CC1=C(c2cccs2)Nc2c(c(-c3ccccc3)nn2-c2ccccc2)C12C(=O)Nc1ccc(Cl)cc12` (stereo not drawn), the growth was 11% with T-47D breast; -21.7% (active) in the assay with BT-549 breast; 41.2% in the assay on MDA-MB-435 melanoma; 21.3% in the assay on SW-620 colon; 15.1% in the assay with MCF7 breast; 11.5% in the assay with HCT-116 colon. The growth with HCC-2998 colon is 26.1%; in the assay on KM12 colon, 15.3%; in the assay on MDA-MB-468 breast, -22.1% (active).

In the case of `CC(=O)Nc1cccc(-n2c(COc3ccc(Br)cc3)nc3ccccc32)c1`, the growth with T-47D breast was 88.5% and 109%; in the assay with BT-549 breast, 109% and 97.2%; in the assay with MDA-MB-435 melanoma it was 107% and 103%; in the assay on SW-620 colon it was 97.9% and 103%; in the assay on MCF7 breast it was 82.3% and 97.2%; in the assay on HCT-116 colon, 101% and 102%. For the same compound, the growth in the assay with HCC-2998 colon was 129% and 112%; in the assay on KM12 colon, 103% and 101%; in the assay on MDA-MB-468 breast, 81.7% and 102%.

With `COc1cc2cc(C(=O)N3C[C@@H](CCl)c4c3cc(OC(=O)N(CCC(=O)N3CCN(C)CC3)C3CCCCC3)c3ccccc43)[nH]c2c(OC)c1OC`, the growth in the assay on T-47D breast was -43.1% (active); in the assay with BT-549 breast, -94.4% (active); in the assay with MDA-MB-435 melanoma, -90.8% (active); in the assay with SW-620 colon it was -55% (active); with MCF7 breast, -59.6% (active); in the assay on HCT-116 colon it was -88.1% (active). Also, the values for the growth in the assay with HCC-2998 colon, with KM12 colon and in the assay on MDA-MB-468 breast were -91% (active), -39.1% (active) and -91.8% (active), respectively.

For the compound `CSc1ccc(OCc2nc3ccccc3n2-c2cccc(NS(C)(=O)=O)c2)cc1`, the growth in the assay on T-47D breast was 99.4% and 78.4%; in the assay on BT-549 breast, 131% and 105%; with MDA-MB-435 melanoma, 105% and 98.3%; in the assay with SW-620 colon, 102% and 94.4%; with MCF7 breast it was 89.9% and 55.7%; with HCT-116 colon, 101% and 70.6%. For the same compound, the growth in the assay with HCC-2998 colon was 122% and 112%; in the assay on KM12 colon, 103% and 78.8%; in the assay with MDA-MB-468 breast, 110% and 98.2%.

For the compound `Clc1ccc(Nc2nnc(-c3c[nH]c4ccccc34)o2)cc1`, the growth is 42% with T-47D breast; 63.7% in the assay on BT-549 breast; 25% with MDA-MB-435 melanoma; 86.1% in the assay with SW-620 colon; 38.3% with MCF7 breast; 79.5% with HCT-116 colon. The growth in the assay on HCC-2998 colon is 74.5%; in the assay on KM12 colon, 36%; with MDA-MB-468 breast, -20.5% (active).

Regarding `COC(=O)c1cccc(Oc2ccc(NC(=O)Nc3cc(C(F)(F)F)ccc3F)cc2)c1`, the growth in the assay with T-47D breast was 47%; in the assay on BT-549 breast, 64.7%; in the assay with MDA-MB-435 melanoma, 92.4%; in the assay on SW-620 colon, 89.7%; with MCF7 breast, 61.8%; in the assay on HCT-116 colon it was 60.7%. Also, the values for the growth in the assay on HCC-2998 colon, with KM12 colon and in the assay with MDA-MB-468 breast were 96.9%, 75.3% and 71.5%, respectively.

Turning to `COc1ccc2c(c1)C(Sc1ccc(F)cc1)c1c(nc(N)c(C#N)c1N)O2` (stereo not drawn), the growth is 79% in the assay on T-47D breast; 62.1% with BT-549 breast; 91% with MDA-MB-435 melanoma; 84.7% in the assay on SW-620 colon; 67.5% with MCF7 breast; 79.9% with HCT-116 colon. In addition, the growth is 114% in the assay on HCC-2998 colon, 85% in the assay on KM12 colon and 99.6% in the assay on MDA-MB-468 breast.

For the compound `N#CC1=C(c2cccs2)Nc2c(c(-c3ccccc3)nn2-c2ccccc2)C12C(=O)Nc1ccc(Br)cc12` (stereo not drawn), the growth in the assay with T-47D breast was 1.8% (active); in the assay on BT-549 breast, -68.4% (active); with MDA-MB-435 melanoma, -40.1% (active); in the assay with SW-620 colon it was -24.6% (active); in the assay on MCF7 breast it was 7.23% (active); with HCT-116 colon, -52.8% (active). The growth in the assay on HCC-2998 colon is 6.28% (active); in the assay with KM12 colon, -12.2% (active); in the assay with MDA-MB-468 breast, -31.9% (active).

Consider `O=C(NNC(=S)NCCc1ccccc1)c1ccc(OCc2nc3ccc(Cl)cc3[nH]2)cc1`, for which the growth with T-47D breast is 39.4%; in the assay on BT-549 breast it was 61.5%; in the assay with MDA-MB-435 melanoma, 84.3%; in the assay with SW-620 colon, 129%; in the assay on MCF7 breast, 34.2%; in the assay with HCT-116 colon, 64.3%. In addition, the growth with HCC-2998 colon is 104%; in the assay on KM12 colon, 63%; in the assay on MDA-MB-468 breast, 61.4%.

Regarding `COc1ccc(-c2cc(C(=O)Oc3ccc(C=O)cc3OC)nn2-c2ccc(S(C)(=O)=O)cc2)cc1`, the growth was 92.2% in the assay with T-47D breast; 105% in the assay on BT-549 breast; 98.3% with MDA-MB-435 melanoma; 109% in the assay on SW-620 colon; 84.5% with MCF7 breast; 98.3% in the assay with HCT-116 colon. Besides, the growth was 116% in the assay with HCC-2998 colon, 103% in the assay on KM12 colon and 107% in the assay with MDA-MB-468 breast.

Consider `CN(C)CCCc1ccc(Nc2cnn(C)c(=O)c2Cl)cc1`, for which the growth is 98.2% with T-47D breast; 115% in the assay on BT-549 breast; 97.8% in the assay with MDA-MB-435 melanoma; 109% with SW-620 colon; 80.8% in the assay on MCF7 breast; 95.5% in the assay on HCT-116 colon. For the same compound, the growth with HCC-2998 colon was 118%; in the assay on KM12 colon, 111%; in the assay on MDA-MB-468 breast, 82.8%.

On to `COc1ccc(N=Nc2c(N)nn3c(N)c(C#N)c(-c4ccc(F)cc4)nc23)cc1`, for which the growth in the assay on T-47D breast was 55.7%; in the assay on BT-549 breast, 49.3%; with MDA-MB-435 melanoma, 86.2%; with SW-620 colon it was 88.6%; with MCF7 breast, 57.1%; in the assay with HCT-116 colon it was 46.4%. Moreover, the values for the growth in the assay on HCC-2998 colon, with KM12 colon and in the assay with MDA-MB-468 breast were 66.7%, 56.7% and 46.7%, respectively.
